This is an account of results in PubChem BioAssay (NCATS).

Results filed as inconclusive are left out. The source made the active and inactive calls. Calls follow the shape of the dose curve; as a rule, active = well fitted inhibition curve with a large enough effect; inconclusive = small, poorly fitted or top-dose-only effect; inactive = no such curve, though single readings can be large or run the other way.
Potency is read from the fitted curve at half-maximal effect.

A short description of this assay: qHTS to identify inhibitors of the type 1 interferon - major histocompatibility complex class I in skeletal muscle: primary screen against the NCATS Mechanism Interrogation Plate v5.0 (MIPE) Libary (AID 1347411). Also: nearly all actives have a fitted effect of over 65% in size.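 As to activity change, negative = inhibition: plate controls were vehicle for no effect and reference inhibitor for full effect.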 The following applies: iHSKM cells + IFN-b, HiBiT-tagged MHC-I luminescence, 24 h; series mostly up to 45.8 µM; activity change, negative = inhibition: at the top concentration. From the text: Assay Submitter (PI): Travis B. Kinder Ph.D. & James Inglese Ph.D.
Assay Development and Screening Technology Laboratory (ADST)
National Center for Advancing Translational Sciences (NCATS), Rockville, MD
National Institute of Health (NIH), Bethesda, Maryland
Idiopathic inflammatory myopathies, collectively referred to as myositis, are a group of rare autoimmune diseases characterized by skeletal muscle inflammation, weakness, and usually accompanied by systemic pathologies of the skin, lungs, or vasculature. Current immunosuppressive therapies and glucocorticoids are often not curative and are accompanied by harsh side effects, especially in children with juvenile myositis. We initiated a drug repurposing and development program to identify more targeted, less toxic therapeutics to treat myositis. Although its cause is not known, muscle from a subset of patients have an abundance of the inflammatory type 1 interferon (IFN) and a down-stream product major histocompatibility complex class I (MHC class I), which are both thought to contribute to damage and weakness. We conducted quantitative high throughput screening on 6,576 compounds (4,679 unique) through a series of cell-based assays to identify those that inhibit the IFN-stimulated expression of MHC class I in muscle precursor cells (myoblasts). The compound identification and evaluation strategy utilized a primary screen with reporter-tagged MHC class I in genome-engineered myoblasts, ATP content counter screen for viability, HLA-ABC immunofluorescence secondary screen, and HLA-B RT-qPCR tertiary screen.
The primary screen utilized CRISPR/Cas9 genome-engineering of immortalized human myoblasts, C25cl48, where a pro-luminescent reporter HiBit was fused to the C-terminus of endogenous MHC class I allele HLA-B*08:01 (HLA-B HiBit myoblasts). HiBit is an 11 amino acid fragment of NanoLuc luminescent reporter (Promega Corporation), and when complexed to the larger LgBit fragment, the reconstituted enzyme produces light in the presence of furimazine substrate (Schwinn et al., 2018). Briefly, HLA-B HiBit myoblasts were plated into 1536-well plates, treated with 4.0 ng/ml human IFN-beta and 2,480 compounds from the NCATS Mechanism Interrogation Plate v5.0 (MIPE5.0) in an 11-point, 1:3 titration with a high final concentration of 46 uM. After 24 hrs of treatment, cells were assayed by Nano-Glo HiBiT Lytic Detection System (Promega) and luminescence measured by a ViewLux 1430 Ultra HTS (Perkin Elmer).
Schwinn MK, Machleidt T, Zimmerman K, Eggers CT, Dixon AS, Hurst R, Hall MP, Encell LP, Binkowski BF, Wood K V. 2018. CRISPR-Mediated Tagging of Endogenous Proteins with a Luminescent Peptide. ACS Chem Biol 13:467-474. doi:10.1021/acschembio.7b00549
PROTOCOL TABLE (as described by Inglese et al., 2007)
SEQUENCE No. (e.g., 1, 2, 3, etc.); […] (e.g., Cells, Incubation, Reagent, etc.); VALUE; DESCRIPTION
1a; Cells; 5 uL; Use a Multidrop Combi (Thermo Scientific) to seed 300 cells/well into 24 Greiner 1536 well white/solid bottom, high base, TC plates in 5 ul/well of iHSKM growth medium (GM) without dexamethasone into columns 1+2. Add metal lids with gas-exchange holes
1b; Cells; 5 uL; Use a Multidrop Combi (Thermo Scientific) to seed 300 cells/well into 24 Greiner 1536 well white/solid bottom, high base, TC plates in 5 ul/well of iHSKM GM without dexamethasone + 4 ng/ml IFN-b into columns 3 - 48. Add metal lids with gas-exchange holes
2; Incubate; 1 hr; Incubate at 37 C, 5% CO2, 95% RH
3; Compounds; 23 nl; Use Pin Tool (Wako) to transfer DMSO control, ruxolitinib IFN-b inhibitor control [High Concentration = 80 uM final, 16-pt, 1:2 in duplicate], and library compounds in DMSO
4; Incubate; 24 hrs; Incubate at 37 C, 5% CO2, 95% RH
5; Dispense; 2.5 ul; Use BioRAPTR FRD (Beckman Coulter) to add HiBit lytic reagent
6; Incubate; 10 min; Incubate in the dark at ambient temperature for lysis
7; Detector; 5 sec; Measure luminescence with ViewLux 1430 Ultra HTS (Perkin Elmer). […]
(In general: qHTS replaces the single test concentration by a dilution series.)
As to `COc1cc2ncn(-c3cc(OCc4ccccc4S(C)(=O)=O)c(C#N)s3)c2cc1OC`, the “activity change, negative = inhibition” value is -14.8% (inactive).

As to `C#CCN(C)CC1=Cc2ccccc2Oc2ccccc21`, the “activity change, negative = inhibition” value was -12.3% (inactive).

For `CC[C@@H]([C@H](C)O)n1ncn(-c2ccc(N3CCN(c4ccc(OCC5CO[C@@](Cn6cncn6)(c6ccc(F)cc6F)C5)cc4)CC3)cc2)c1=O` (stereo not given in full), the “activity change, negative = inhibition” value is -4.4% (inactive).

Turning to `CC1=C(C(=O)Nc2cc3cn[nH]c3cc2F)C(c2ccc(C(F)(F)F)cc2)CC(=O)N1` (stereo not given), the “activity change, negative = inhibition” value is -20.8% (inactive).

`Cc1ccccc1-n1c(Cn2nc(-c3cccc(O)c3)c3c(N)ncnc32)nc2cccc(C)c2c1=O`: the Potency is 20.8 µM (active).

For the molecule `Cc1cnc(CNC(=O)c2c(=O)c3ccc(N4CCCN(C)CC4)nc3n3c2sc2ccccc23)cn1`, the activity change, negative = inhibition was -4.9% [at 8.44 µM] (inactive).

Regarding `O=C(O)Cc1cccc(OCCCN(Cc2cccc(C(F)(F)F)c2Cl)CC(c2ccccc2)c2ccccc2)c1`, the “activity change, negative = inhibition” value is -22.2% (inactive).

For the molecule `C[C@]12CC[C@@H]3c4ccc(O)cc4CC[C@H]3[C@H]1[C@@H](O)[C@@H](O)[C@H]2O`, the “activity change, negative = inhibition” value was 9.54% (inactive).

For `COc1cc2c(cc1OC)CC(=O)N(CCCN(C)C[C@H]1Cc3cc(OC)c(OC)cc31)CC2`, the “activity change, negative = inhibition” value was -4.96% (inactive).

For the molecule `N[C@@H](CC(=O)N1CCn2c(nnc2C(F)(F)F)C1)Cc1cc(F)c(F)cc1F`, the “activity change, negative = inhibition” value is -28.3% (inactive).

For the molecule `NC[C@H]1O[C@H](O[C@@H]2[C@@H](O)[C@@H](O[C@H]3O[C@H](CO)[C@@H](O)[C@H](N)[C@@H]3O)[C@H](N)C[C@@H]2N)[C@H](O)[C@@H](O)[C@H]1O`, the “activity change, negative = inhibition” value is 1.08% (inactive).

As for `O=[N+]([O-])c1ccc(Nc2ccccc2-c2ccccc2)c2nonc12`, the Potency was 26.2 µM (active).

For `NCc1c[nH]c(=S)n1[C@H]1CCc2c(F)cc(F)cc2C1`, the “activity change, negative = inhibition” value is -2.87% (inactive).

As for `N#CC(c1ccc(Cl)cc1)c1c(Cl)cc(-n2ncc(=O)[nH]c2=O)cc1Cl` (stereo not given), the “activity change, negative = inhibition” value was 7.95% (inactive).

On to `Cn1c(=O)c(-c2c(Cl)cccc2Cl)cc2cnc(Nc3cccc(C(=O)O)c3)nc21`, for which the “activity change, negative = inhibition” value was -16.4% (inactive).

Take `C[C@H](c1ccc(F)cc1CCCC(=O)O)N(c1cc(F)ccc1F)S(=O)(=O)c1ccc(Cl)cc1`: the “activity change, negative = inhibition” value was 12.4% (inactive).

For the molecule `O=C(CO)N1CCC(c2[nH]nc(-c3ccc(Cl)cc3)c2-c2ccncn2)CC1`, the “activity change, negative = inhibition” value is -13.3% (inactive).

On to `CNc1nc(Nc2ccc(C(=O)N3CCOCC3)cc2OC)ncc1Cl`, for which the “activity change, negative = inhibition” value was -8.06% (inactive).

Consider `CC(C)(OCc1nn(Cc2ccccc2)c2ccccc12)C(=O)O`, for which the “activity change, negative = inhibition” value is -13.5% (inactive).

For the molecule `COc1cc(Nc2nc3ccccc3nc2NS(=O)(=O)c2ccc(NC(=O)c3ccc(C)c(OC)c3)cc2)cc(OC)c1`, the “activity change, negative = inhibition” value is -15.9% (inactive).

`O=C1CCCC(=O)C1C(=O)c1ccc(C(F)(F)F)cc1[N+](=O)[O-]`: the “activity change, negative = inhibition” value is -27.8% (inactive).

On to `CC1=C(CC(=O)O)c2cc(F)ccc2C1=Cc1ccc(S(C)=O)cc1` (stereo not given), for which the “activity change, negative = inhibition” value is -10.4% (inactive).

As for `N#CC1(c2cccc(C(=O)Nc3cc(Oc4ccc5nc(NC(=O)C6CC6)sc5n4)ccc3F)c2Cl)CC1`, the “activity change, negative = inhibition” value is -21.1% (inactive).

As for `O=C(CC12CC3CC(CC(C3)C1)C2)Nc1cccc2nc(NCCNCCO)ccc12`, the “activity change, negative = inhibition” value is -10.4% (inactive).

As to `N#CC(c1ccnc(NCCc2cccnc2)n1)c1nc2ccccc2s1` (stereo not given), the Potency is 14.7 µM (active).

On to `NC(=O)c1ccc(N(C(N)=O)c2c(F)cccc2F)nc1-c1ccc(F)cc1F`, for which the “activity change, negative = inhibition” value was -21.4% (inactive).

In the case of `C[C@@H](N)c1ccc(C(=O)Nc2ccnc3[nH]ccc23)cc1`, the Potency is 16.5 µM (active).

For `O=C(NC[C@H](O)CO)c1ccncc1Nc1ccc(I)cc1F`, the “activity change, negative = inhibition” value was -23.9% (inactive).

Take `COC(=O)[C@H](c1ccccc1Cl)N1CCc2sccc2C1`: the “activity change, negative = inhibition” value is 15.9% (inactive).

As to `CN1CC(=O)NC1=NC(=O)Nc1cccc(Cl)c1`, the “activity change, negative = inhibition” value is -16% (inactive).

Take `COc1nc(C)cnc1NS(=O)(=O)c1cccnc1-c1ccc(-c2nnco2)cc1`: the “activity change, negative = inhibition” value was 0.366% (inactive).

For the molecule `COc1cc2nccc(Oc3ccc(NC(=O)Nc4ccc(F)cc4F)c(F)c3)c2cc1OC`, the Potency is 10.4 µM (active).

Regarding `CNC(=O)c1cc(Oc2ccc(NC(=O)Nc3ccc(Cl)c(C(F)(F)F)c3)c(F)c2)ccn1`, the Potency is 23.4 µM (active).

Turning to `CN1CCN(c2cccc(Nc3nc4c(-c5ccc(S(C)(=O)=O)cc5)cccn4n3)c2)CC1`, the Potency was 5.23 µM (active).

On to `O=C(O)CCC=CCC[C@@H]1[C@H](N2CCCCC2)[C@@H](O)C[C@@H]1OCc1ccc(-c2ccccc2)cc1`, for which the “activity change, negative = inhibition” value is -2.76% (inactive).

As to `O=c1[nH]nc(OCCCc2ccc(Cl)cc2)c(NCc2cccnc2)c1Br`, the “activity change, negative = inhibition” value is -41.3% (inactive).

Regarding `CN1CCN(c2ncc(-c3cc(Cl)cc(Cl)c3Cl)c(N)n2)CC1`, the “activity change, negative = inhibition” value was -12.1% (inactive).

With `CCC[C@H](N[C@@H](C)C(=O)N1[C@@H]2CCCC[C@H]2C[C@H]1C(=O)O)C(=O)OCC`, the “activity change, negative = inhibition” value was -21.3% (inactive).

For `Cc1ccc(S(=O)(=O)OCC(=O)Nc2ccc(C(=O)O)c(O)c2)cc1`, the “activity change, negative = inhibition” value was 6.39% (inactive).

Turning to `Nc1ncnc2c1ncn2[C@@H]1O[C@H](CO)[C@@H](O)[C@@H]1O`, the “activity change, negative = inhibition” value is -16.8% (inactive).
